From PubChem BioAssay AID2314 (National Center for Advancing Translational Sciences (NCATS), 2010)
The campaign covered roughly 300,000 compounds. About 37,000 (12%) were called active. Cut-off read from the data, not from the text of the source: active = max response mostly above about 13% (no sharp cut-off); inactive = mostly below about 14%. Shown is part of a subset that was picked to be rich in actives.

Test: Cycloheximide Counterscreen for Small Molecule Inhibitors of Shiga Toxin; note: read at 38.3 µM for the half of the compounds with a filed dose; 0% is about no effect
Conditions: cell reporter, cycloheximide protein synthesis inhibition counterscreen; stronger effect = higher value
In the case of `O=C(CCCCCn1c(=S)[nH]c2ccsc2c1=O)NC1CCCCC1`, the max response is reported as -3.34% (inactive).
With `CN(CC(=O)Nc1c(Cl)cccc1Cl)C(=O)c1ccncc1` the max response was -0.763% (inactive).
In the case of `CC(=O)Nc1nc(C)c(-c2csc(Nc3ccc(S(N)(=O)=O)cc3)n2)s1`, the max response is reported as -0.544% (inactive).
For `Cc1occc(=O)c1OCc1ccc(F)cc1`, the max response was 5.09% (inactive).
For `CCCCOC(=O)c1ccc(NC(c2ccc(C)cc2)P(=O)(OC)OC)cc1` (configuration not stated), the max response was -2.29% (inactive).
In the case of `COc1cccc(CNS(=O)(=O)c2csc(C(N)=O)c2)c1`, the max response is reported as -4.05% (inactive).
For `CCSc1nnc(-c2cc3c(s2)-c2ccccc2CC3)o1`, the max response was 40.7% (active).
In the case of `C#CC(C)(C)NC(=O)c1cnc(-c2ccccc2)nc1-c1ccccc1`, the max response is reported as 1.23% (inactive).
For `COc1cccc(C(=O)Nc2ccc(N3CCN(C(=O)c4ccco4)CC3)cc2)c1`, the max response was -5.64% (inactive).
With `O=C(Nc1cccnc1)c1noc2c1CCCCC2` the max response was 32.5% (active).
For `Cc1ccc(C)n1-c1ccncc1`, the max response was -5.57% (inactive).
With `COc1cccc(N(CC(=O)N2CCc3ccccc3C2)S(C)(=O)=O)c1` the max response was -1.63% (inactive).
In the case of `CCN(CC)CCCN=C(N)N`, the max response is reported as -0.653% (inactive).
With `COc1ccc(/C=N/NC(=O)c2cccc(C(F)(F)F)c2)cc1` the max response was 6.57% (inactive).
With `CC(NC(=O)C(C)(C)C)C(c1cccs1)N1CCN(Cc2ccccc2)CC1` (configuration not stated) the max response was 1.72% (inactive).
With `CC1CN(C(=O)CCC(=O)NC2CCN(Cc3ccccc3)CC2)c2ccccc2O1` (configuration not stated) the max response was -2.34% (inactive).
With `Cc1cc(C)nc(NC(=O)c2cccc([N+](=O)[O-])c2)c1` the max response was -2.71% (inactive).
For `O=C(Nc1nc(-c2ccncc2)cs1)C1COc2ccccc2O1` (configuration not stated), the max response was -3.21% (inactive).
For `Cc1ccc(NC(=O)CN(C)CC(=O)Nc2cccc(F)c2)cc1[N+](=O)[O-]`, the max response was -3.93% (inactive).
In the case of `Cc1ccc(N(Cc2cc(=O)[nH]c3ccccc23)C(=O)CCl)cc1`, the max response is reported as -3.54% (inactive).
With `CCOC(=O)Cn1c(=O)sc2cccc(Cl)c21` the max response was -1.55% (inactive).
With `CC(Sc1nnc2c(n1)C1CCC2(C)C1(C)C)C(=O)Nc1ccccc1` (configuration not stated) the max response was -1.8% (inactive).
In the case of `CCOC(=O)c1ccc(NC(=O)CSc2nnc(COc3ccccc3OC)n2C)cc1`, the max response is reported as 4.99% (inactive).
In the case of `CCOc1ccc(CNC(=O)CCC(=O)N2CCSc3ccccc32)cc1`, the max response is reported as 3.9% (inactive).
With `CCc1ccc(Nc2nnc(SCC(=O)c3ccc4c(c3)NC(=O)CO4)s2)cc1` the max response was 20.5% (active).
For `CN(C(=O)COc1ccccc1)c1nnc(-c2ccncc2)s1`, the max response was -3.07% (inactive).
For `O=C(N/N=C/c1ccco1)c1csc2c1CCCC2`, the max response was 54.4% (active).
With `COc1cccc(N2CCN(c3ccc4nnc(CCC(=O)N5CCN(C)CC5)n4n3)CC2)c1` the max response was -3.61% (inactive).
With `O=C(c1c(F)cccc1Cl)N1CCN(S(=O)(=O)c2ccc3c(c2)OCCCO3)CC1` the max response was -1.76% (inactive).
For `CCn1nnnc1SCC(=O)c1ccc(C)cc1C`, the max response was 56.3% (active).
With `Cc1cc(C)cc(NC(=O)C2CCCN(S(=O)(=O)c3ccc4[nH]c(=O)ccc4c3)C2)c1` (configuration not stated) the max response was 1.72% (inactive).
With `Cc1cc(C)c2c(Cn3ccnc3)cc(=O)oc2c1` the max response was -3.34% (inactive).
With `O=C(CSc1nc(O)c(Cc2ccccc2)c(=O)[nH]1)Nc1nc2c(s1)CCCC2` the max response was 28% (active).
With `O=C(Nc1ccccc1)N1CCN(Cc2ccccc2)CC1` the max response was 21% (active).
In the case of `Cc1ccccc1NC(=O)N1CCCC1C(=O)NCc1ccccc1` (configuration not stated), the max response is reported as -1.83% (inactive).
In the case of `CC(/C=C/c1ccccc1)=N\NC(=O)C1CC1(C)c1ccccc1` (configuration not stated), the max response is reported as -2.65% (inactive).
In the case of `CCOc1cc(N2CCOCC2)c(OCC)cc1NC(=O)c1cc(C)nc2ccccc12`, the max response is reported as -1.57% (inactive).
For `CCOC(=O)C(C)Oc1cccc2c(=O)n(CC(=O)NCCc3ccc(OC)c(OC)c3)ccc12` (configuration not stated), the max response was -2.75% (inactive).
For `CCOC(=O)N1CCC(NC(=O)c2ccc3nc(N4CCOCC4)sc3c2)CC1`, the max response was -1.55% (inactive).
For `CCN(CC)P(=O)(Nc1ccc(SC(F)F)cc1)c1ccc(N(C)C)cc1NC(=O)c1ccco1` (configuration not stated), the max response was 11.5% (inactive).
With `CN(c1ccccc1)S(=O)(=O)c1ccc2[nH]c(=O)[nH]c2c1` the max response was -2.46% (inactive).
For `Cc1cccc(NC(=O)C(C)N2C(=O)C3C4CC(C(Br)C4Br)C3C2=O)c1` (configuration not stated), the max response was -1.4% (inactive).
In the case of `Cc1ccc(O)c(NC(=S)NC(=O)COc2ccc(Br)cc2)c1`, the max response is reported as -1.57% (inactive).
For `CC(C)(C)OC(=O)N/N=C/c1ccc(C(=O)O)cc1`, the max response was 29.1% (active).
In the case of `CC(=O)Nc1cccc(NC(=O)CSc2nccn2Cc2ccc(F)cc2)c1`, the max response is reported as -0.128% (inactive).
With `CCc1ccc(NC(=O)COC(=O)c2cccs2)cc1` the max response was 51.3% (active).
For `COc1cc(OC)c2c(C)cc(=O)oc2c1C(CCN1CCCCC1)c1ccc(N(C)C)cc1` (configuration not stated), the max response was -1.45% (inactive).
In the case of `Cc1ccc(C(=O)N/C(=C\c2cn(C)c3ccccc23)C(=O)N2CCN(C)CC2)cc1`, the max response is reported as 1.99% (inactive).
In the case of `COc1ccccc1C1CCN(c2ccc([N+](=O)[O-])cn2)CC1`, the max response is reported as 4.09% (inactive).
For `CC(=O)c1sc(NC(=O)c2cccc3ccccc23)nc1C`, the max response was 35.9% (active).
For `CC(=O)c1ccc(NC(=S)NC(=O)CC(C)C)cc1`, the max response was 9.98% (inactive).
With `COc1ccc(OC)c(CNC(=O)Cn2nc(C)c3c(C)n(-c4ccc(C)cc4)nc3c2=O)c1` the max response was 2.16% (inactive).
With `CCc1ccc(-c2cc3c(=O)n(CC(=O)NCCCN4CCN(Cc5ccccc5)CC4)nc(C)n3n2)cc1` the max response was -1.84% (inactive).
In the case of `Cc1ccc(C)c(NC(=O)CSc2nc3c(oc4ccccc43)c(=O)n2-c2ccccc2)c1`, the max response is reported as 0.718% (inactive).
In the case of `CCOc1ccc(C(=O)COC(=O)c2ccc(-n3cnnn3)cc2)cc1`, the max response is reported as 1.17% (inactive).
With `CCN(CC)S(=O)(=O)c1ccc(N2CCOCC2)c(NC(=O)C2CSC3(C)CCC(=O)N23)c1` (configuration not stated) the max response was 10.5% (inactive).
With `CCn1c(SCC(=O)Nc2ccc(S(=O)(=O)Nc3onc(C)c3C)cc2)nnc1-c1ccccc1` the max response was 5.03% (inactive).
In the case of `Cc1cc(-c2nnc(SCC(=O)Nc3ccc(S(N)(=O)=O)cc3)n2N)n[nH]1`, the max response is reported as 1.41% (inactive).
For `c1ccc2c(c1)CCc1snnc1-2`, the max response was -1.75% (inactive).
For `O=C(CN1CCC(O)(c2cccc(C(F)(F)F)c2)CC1)NCCc1ccccc1`, the max response was -0.807% (inactive).
For `COc1ccc(C(=O)NC(=S)NNC(=O)CCc2ccccc2)cc1`, the max response was 10.3% (inactive).
For `CCc1cc(-c2nnc(SCC(=O)NC3CC3)n2C)cs1`, the max response was 5.72% (inactive).
For `COc1ccc(-c2nc(CS(=O)CC(=O)NCc3ccccn3)c(C)o2)cc1` (configuration not stated), the max response was 7.49% (inactive).
In the case of `CC(C)CNC(=O)c1cc(-c2ccc(Br)cc2)on1`, the max response is reported as 36% (active).
For `COc1cc(C)c(C(C)C)cc1S(=O)(=O)n1ccnc1`, the max response was 0.42% (inactive).
With `COc1ccc(CNc2c(CO)cnc3c2cnn3C)cc1` the max response was 8.91% (inactive).
For `COC(=O)CSc1nnc(-c2cccnc2)o1`, the max response was 12.2% (inactive).
For `CC(C)(C)c1ccc(/C=C/C(=O)Nc2ncccn2)cc1`, the max response was 65.3% (active).
For `O=C(CN1CCN(c2ccccc2F)CC1)c1ccc2c(c1)OCO2`, the max response was 16.8% (active).
For `O=C(c1ccco1)N1CCN(c2cccc(Cl)c2)CC1`, the max response was 23.2% (active).
For `COc1ccc(N(C)C(=O)CCS(=O)(=O)c2cccc3nsnc23)cc1`, the max response was 3.71% (inactive).
For `CNC(=O)COC(=O)c1cc(-c2ccc(OC)cc2)nc2ccccc12`, the max response was 10.9% (inactive).
In the case of `N#Cc1c(NC(=O)C2CC(Cl)=CCC2C(=O)O)sc2c1CCCCC2` (configuration not stated), the max response is reported as -1.59% (inactive).
With `COc1ccc(-c2csc3nc(-c4ccccc4F)oc(=O)c23)cc1OC` the max response was -1.13% (inactive).
With `COc1ccc(C(=O)N[C@H](C(=O)NCc2ccccc2)C(C)C)cc1` the max response was 1.24% (inactive).
For `COc1cc(OC)nc(NC(=O)CCl)n1`, the max response was -2.63% (inactive).
For `COc1cc2c(cc1OC)CN(C(=O)c1cc(S(=O)(=O)N3CCCCC3)ccc1Cl)CC2`, the max response was 11.1% (inactive).
With `COC(=O)c1ccc(CNC(=O)C2CCC(=O)N(Cc3ccccn3)C2)cc1` (configuration not stated) the max response was -0.637% (inactive).
With `CCOc1ccccc1-c1cc(C(=O)N/N=C(\C)c2cccnc2)c2ccccc2n1` the max response was -1.08% (inactive).
For `COC(=O)c1cccc(C(=O)N2CCCC(Nc3ccc4c(c3)OCCO4)C2)c1` (configuration not stated), the max response was -1.68% (inactive).
In the case of `COc1ccc(/C=C2\SC(=N)N(c3ccc(F)cc3)C2=O)cc1`, the max response is reported as -4.26% (inactive).
In the case of `Cc1nc(N)nc(SCc2ccc([N+](=O)[O-])cc2)c1N`, the max response is reported as -1.9% (inactive).
In the case of `CCOC(=O)NNC(=O)c1ccc(Cl)cc1`, the max response is reported as 6.53% (inactive).
With `C/C(=N\NS(=O)(=O)c1ccc(Br)cc1)c1cccs1` the max response was -1.14% (inactive).
In the case of `CCCCN(CC(=O)NC(C)(C)C)C(=O)C(=O)Nc1ccc2c(c1)OCCO2`, the max response is reported as 5.6% (inactive).
For `Cc1c(-c2ccccc2)n[nH]c1C(=O)N=Nc1c(O)[nH]c2ccccc12`, the max response was 8.32% (inactive).
In the case of `O=C(CNC(=O)COc1ccccc1)NCCc1ccccn1`, the max response is reported as 5.88% (inactive).
With `O=C(COc1ccc(S(=O)(=O)Nc2cccc(C(F)(F)F)c2)cc1)N1CCOCC1` the max response was -0.756% (inactive).
For `CCOc1ccc2c(c1)c(=O)c(S(=O)(=O)c1ccc(C)cc1)cn2CC`, the max response was -0.573% (inactive).
In the case of `COc1ccc(/C=C/c2c(-c3cccc(C)c3)oc3ccc(-c4ccc5c(c4)OCO5)cc23)cc1`, the max response is reported as -3.1% (inactive).
For `CCc1cccc(CC)c1NC(=S)Nc1ccc2cn[nH]c2c1`, the max response was -0.951% (inactive).
With `O=C(Nc1ccccc1Cl)Nn1cnnc1` the max response was 6.34% (inactive).
